{"source": "PubChem BioAssay (NCI)", "key": {"[1]": {"assay": "NCI Yeast Anticancer Drug Screen. Data for the rad52 strain (AID 147);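 further: 0% = growth of vehicle-treated control cultures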", "settings": "S. cerevisiae rad52 mutant growth inhibition, active compounds read high", "outline": "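Yeast strain carrying a DNA damage repair alteration was exposed to test compounds. Growth inhibition was measured relative to vehicle-treated controls.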"}, "[2]": {"assay": "NCI Yeast Anticancer Drug Screen. Data for the wt1 strain (AID 149);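 further: 0% = growth of vehicle-treated wt1 cultures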", "settings": "S. cerevisiae wt1 strain (SPY 50644) growth inhibition, active compounds read high", "outline": "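Measured: growth of wt1 yeast under compound versus vehicle treatment, reported as inhibition.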"}, "[3]": {"assay": "NCI Yeast Anticancer Drug Screen. Data for the rad50EPP+ strain (AID 151);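 further: 0% = growth of vehicle-treated control cultures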", "settings": "S. cerevisiae rad50 mutant strain, active compounds read high", "outline": "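Yeast strain carrying rad50 alteration (rad50EPP+) exposed to compounds; growth inhibition measured relative to vehicle-treated controls.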"}, "[4]": {"assay": "NCI Yeast Anticancer Drug Screen. Data for the mgt1 strain (AID 153)", "settings": "S. cerevisiae mgt1 mutant growth inhibition, active compounds read high", "outline": "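Yeast mgt1 strain (DNA repair/cell-cycle alteration panel) exposed to compounds; growth inhibition measured relative to vehicle-treated controls.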"}, "[5]": {"assay": "NCI Yeast Anticancer Drug Screen. Data for the rad50 strain (AID 155);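 further: 0% = growth of vehicle-only cultures of the same strain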", "settings": "S. cerevisiae rad50 strain growth inhibition, active compounds read high", "outline": "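Growth of the mutant yeast was measured after compound exposure and referenced to vehicle-treated cultures.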"}, "[6]": {"assay": "NCI Yeast Anticancer Drug Screen. Data for the mec2-1 strain (AID 157)", "settings": "S. cerevisiae mec2-1 strain, active compounds read high", "outline": "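mec2-1 yeast strain, carrying an alteration in DNA damage repair or cell cycle control, was exposed to compounds; growth inhibition was measured relative to vehicle-treated controls.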"}, "[7]": {"assay": "NCI Yeast Anticancer Drug Screen. Data for the rad14 strain (AID 159);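 further: 0% = growth of vehicle-treated control cultures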", "settings": "S. cerevisiae rad14 strain growth inhibition, active compounds read high", "outline": "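Here, inhibition of yeast growth was measured after compound exposure, using a strain with a genetic defect in DNA damage repair and vehicle-treated cultures as the reference.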"}, "[8]": {"assay": "NCI Yeast Anticancer Drug Screen. Data for the CLN2oe strain (AID 163);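 further: 0% = growth of vehicle-only control cultures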", "settings": "S. cerevisiae CLN2oe strain, active compounds read high", "outline": "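Yeast cells carrying a defined cell-cycle control alteration were exposed to test compounds. Growth inhibition was scored against vehicle-treated control cultures.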"}, "[9]": {"assay": "NCI Yeast Anticancer Drug Screen. Data for the cln2 rad14 strain (AID 165);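 further: 0% = growth equal to vehicle treated cultures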", "settings": "S. cerevisiae cln2 rad14 strain, active compounds read high", "outline": "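Yeast carrying cln2 and rad14 alterations (cell cycle control and DNA damage repair) were exposed to compounds. Growth inhibition was measured against vehicle-treated controls.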"}, "[10]": {"assay": "NCI Yeast Anticancer Drug Screen. Data for the bub3 strain (AID 167)", "settings": "S. cerevisiae bub3 mutant strain, active compounds read high", "outline": "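Whole-cell yeast assay. The mutant strain was incubated with compounds, and growth inhibition was determined by comparison with vehicle-treated cells.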"}, "[11]": {"assay": "NCI Yeast Anticancer Drug Screen. Data for the wt2 strain (AID 169);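 further: 0% = growth of vehicle-treated yeast cultures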", "settings": "S. cerevisiae wt2 strain growth inhibition, active compounds read high", "outline": "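Yeast cells were exposed to test compounds, and growth inhibition was measured relative to vehicle-treated controls.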"}, "[12]": {"assay": "NCI Yeast Anticancer Drug Screen. Data for the mlh1 strain (AID 171);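 further: 0% = growth of vehicle-treated control cultures of the same strain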", "settings": "S. cerevisiae mlh1 strain growth inhibition, active compounds read high", "outline": "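Yeast carrying a defined genetic alteration in DNA damage repair or cell cycle control were exposed to test compounds. Growth inhibition was measured relative to vehicle-treated controls.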"}, "[13]": {"assay": "NCI Yeast Anticancer Drug Screen. Data for the sgs1 strain (AID 173);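 further: 0% = growth of vehicle-only control cultures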", "settings": "S. cerevisiae sgs1 mutant, active compounds read high", "outline": "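Yeast mutant strains carrying defined defects in DNA damage repair or cell cycle control were exposed to test compounds. Growth inhibition was scored against vehicle-treated controls.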"}, "[14]": {"assay": "NCI Yeast Anticancer Drug Screen. Data for the mlh1 rad18 strain (AID 175)", "settings": "S. cerevisiae mlh1 rad18 strain growth inhibition, active compounds read high", "outline": "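Growth inhibition of the yeast strain was measured after compound exposure and expressed relative to vehicle-treated controls. The strain carries defined defects in DNA damage repair.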"}, "[15]": {"assay": "NCI Yeast Anticancer Drug Screen. Data for the rad18 strain (AID 177)", "settings": "S. cerevisiae rad18 mutant growth inhibition, active compounds read high", "outline": "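Yeast carrying a defined DNA damage repair alteration were exposed to compounds. Growth inhibition was expressed relative to vehicle-treated controls.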"}, "[16]": {"settings": "at 5.0 µM (retest, dose inferred, filed as 0.5)"}, "[17]": {"settings": "at 50.0 µM (retest, dose inferred, filed as 5.0)"}}, "note": "Compounds without any hit were thinned out: in the full panel of roughly 79,000, 15% have a hit. Unmarked numbers belong to inactive results. The source made the active and inactive calls. No stated cut-off is given here; in the data, active means growth inhibition above about 70%; inactive means the rest."}
{"smiles": "O=C1Nc2ccc(Br)cc2C1=Nc1ccc(Cl)cc1", "values": [{"measurement": "growth inhibition", "setting": "[1]; at 1.2 µM", "value": -20, "unit": "%"}, {"measurement": "growth inhibition", "setting": "[1]; at 3.7 µM", "value": -12, "unit": "%"}, {"measurement": "growth inhibition", "setting": "[1]; at 11.0 µM", "value": 9, "unit": "%"}, {"measurement": "growth inhibition", "setting": "[1]; at 33.0 µM", "value": 42, "unit": "%"}, {"measurement": "growth inhibition", "setting": "[1]; at 100.0 µM", "value": 64, "unit": "%"}, {"measurement": "growth inhibition", "setting": "[2]; at 1.2 µM", "value": -8, "unit": "%"}, {"measurement": "growth inhibition", "setting": "[2]; at 3.7 µM", "value": -15, "unit": "%"}, {"measurement": "growth inhibition", "setting": "[2]; at 11.0 µM", "value": 14, "unit": "%"}, {"measurement": "growth inhibition", "setting": "[2]; at 33.0 µM", "value": 42, "unit": "%"}, {"measurement": "growth inhibition", "setting": "[2]; at 100.0 µM", "value": "71% (active)"}, {"measurement": "growth inhibition", "setting": "[3]; at 1.2 µM", "value": -45, "unit": "%"}, {"measurement": "growth inhibition", "setting": "[3]; at 3.7 µM", "value": -10, "unit": "%"}, {"measurement": "growth inhibition", "setting": "[3]; at 11.0 µM", "value": -8, "unit": "%"}, {"measurement": "growth inhibition", "setting": "[3]; at 33.0 µM", "value": 8, "unit": "%"}, {"measurement": "growth inhibition", "setting": "[3]; at 100.0 µM", "value": 41, "unit": "%"}, {"measurement": "growth inhibition", "setting": "[4]; at 1.2 µM", "value": -52, "unit": "%"}, {"measurement": "growth inhibition", "setting": "[4]; at 3.7 µM", "value": -55, "unit": "%"}, {"measurement": "growth inhibition", "setting": "[4]; at 11.0 µM", "value": -21, "unit": "%"}, {"measurement": "growth inhibition", "setting": "[4]; at 33.0 µM", "value": 20, "unit": "%"}, {"measurement": "growth inhibition", "setting": "[4]; at 100.0 µM", "value": 50, "unit": "%"}, {"measurement": "growth inhibition", "setting": "[5]; at 1.2 µM", "value": -29, "unit": "%"}, {"measurement": "growth inhibition", "setting": "[5]; at 3.7 µM", "value": -20, "unit": "%"}, {"measurement": "growth inhibition", "setting": "[5]; [16]", "value": "70% (active)"}, {"measurement": "growth inhibition", "setting": "[5]; at 11.0 µM", "value": 12, "unit": "%"}, {"measurement": "growth inhibition", "setting": "[5]; at 33.0 µM", "value": 42, "unit": "%"}, {"measurement": "growth inhibition", "setting": "[5]; [17]", "value": "100% (active)"}, {"measurement": "growth inhibition", "setting": "[5]; at 50.0 µM", "value": 57.4, "unit": "%"}, {"measurement": "growth inhibition", "setting": "[5]; at 100.0 µM", "value": 64, "unit": "%"}, {"measurement": "growth inhibition", "setting": "[6]; at 1.2 µM", "value": -68, "unit": "%"}, {"measurement": "growth inhibition", "setting": "[6]; at 3.7 µM", "value": -75, "unit": "%"}, {"measurement": "growth inhibition", "setting": "[6]; [16]", "value": "77% (active)"}, {"measurement": "growth inhibition", "setting": "[6]; at 11.0 µM", "value": -64, "unit": "%"}, {"measurement": "growth inhibition", "setting": "[6]; at 33.0 µM", "value": -1, "unit": "%"}, {"measurement": "growth inhibition", "setting": "[6]; [17]", "value": "100% (active)"}, {"measurement": "growth inhibition", "setting": "[6]; at 50.0 µM", "value": 54.5, "unit": "%"}, {"measurement": "growth inhibition", "setting": "[6]; at 100.0 µM", "value": 57, "unit": "%"}, {"measurement": "growth inhibition", "setting": "[7]; at 1.2 µM", "value": -52, "unit": "%"}, {"measurement": "growth inhibition", "setting": "[7]; at 3.7 µM", "value": -62, "unit": "%"}, {"measurement": "growth inhibition", "setting": "[7]; at 11.0 µM", "value": -46, "unit": "%"}, {"measurement": "growth inhibition", "setting": "[7]; at 33.0 µM", "value": -8, "unit": "%"}, {"measurement": "growth inhibition", "setting": "[7]; at 100.0 µM", "value": 34, "unit": "%"}, {"measurement": "growth inhibition", "setting": "[8]; at 1.2 µM", "value": 2, "unit": "%"}, {"measurement": "growth inhibition", "setting": "[8]; at 3.7 µM", "value": 1, "unit": "%"}, {"measurement": "growth inhibition", "setting": "[8]; at 11.0 µM", "value": 20, "unit": "%"}, {"measurement": "growth inhibition", "setting": "[8]; at 33.0 µM", "value": 24, "unit": "%"}, {"measurement": "growth inhibition", "setting": "[8]; at 100.0 µM", "value": 52, "unit": "%"}, {"measurement": "growth inhibition", "setting": "[9]; [16]", "value": 36, "unit": "%"}, {"measurement": "growth inhibition", "setting": "[9]; [17]", "value": 54, "unit": "%"}, {"measurement": "growth inhibition", "setting": "[9]; at 50.0 µM", "value": 34, "unit": "%"}, {"measurement": "growth inhibition", "setting": "[10]; at 1.2 µM", "value": -38, "unit": "%"}, {"measurement": "growth inhibition", "setting": "[10]; at 3.7 µM", "value": -26, "unit": "%"}, {"measurement": "growth inhibition", "setting": "[10]; [16]", "value": 28, "unit": "%"}, {"measurement": "growth inhibition", "setting": "[10]; at 11.0 µM", "value": -11, "unit": "%"}, {"measurement": "growth inhibition", "setting": "[10]; at 33.0 µM", "value": 29, "unit": "%"}, {"measurement": "growth inhibition", "setting": "[10]; [17]", "value": "86% (active)"}, {"measurement": "growth inhibition", "setting": "[10]; at 50.0 µM", "value": "83.4% (active)"}, {"measurement": "growth inhibition", "setting": "[10]; at 100.0 µM", "value": "81% (active)"}, {"measurement": "growth inhibition", "setting": "[11]; at 1.2 µM", "value": -20, "unit": "%"}, {"measurement": "growth inhibition", "setting": "[11]; at 3.7 µM", "value": -12, "unit": "%"}, {"measurement": "growth inhibition", "setting": "[11]; at 11.0 µM", "value": -10, "unit": "%"}, {"measurement": "growth inhibition", "setting": "[11]; at 33.0 µM", "value": 14, "unit": "%"}, {"measurement": "growth inhibition", "setting": "[11]; at 100.0 µM", "value": 47, "unit": "%"}, {"measurement": "growth inhibition", "setting": "[12]; at 1.2 µM", "value": -16, "unit": "%"}, {"measurement": "growth inhibition", "setting": "[12]; at 3.7 µM", "value": -24, "unit": "%"}, {"measurement": "growth inhibition", "setting": "[12]; at 11.0 µM", "value": -3, "unit": "%"}, {"measurement": "growth inhibition", "setting": "[12]; at 33.0 µM", "value": 8, "unit": "%"}, {"measurement": "growth inhibition", "setting": "[12]; at 100.0 µM", "value": 46, "unit": "%"}, {"measurement": "growth inhibition", "setting": "[13]; at 1.2 µM", "value": -25, "unit": "%"}, {"measurement": "growth inhibition", "setting": "[13]; at 3.7 µM", "value": -27, "unit": "%"}, {"measurement": "growth inhibition", "setting": "[13]; at 11.0 µM", "value": 3, "unit": "%"}, {"measurement": "growth inhibition", "setting": "[13]; at 33.0 µM", "value": 33, "unit": "%"}, {"measurement": "growth inhibition", "setting": "[13]; at 100.0 µM", "value": 54, "unit": "%"}, {"measurement": "growth inhibition", "setting": "[14]; [16]", "value": 67, "unit": "%"}, {"measurement": "growth inhibition", "setting": "[14]; [17]", "value": "100% (active)"}, {"measurement": "growth inhibition", "setting": "[14]; at 50.0 µM", "value": 58.5, "unit": "%"}, {"measurement": "growth inhibition", "setting": "[15]; at 1.2 µM", "value": -24, "unit": "%"}, {"measurement": "growth inhibition", "setting": "[15]; at 3.7 µM", "value": -13, "unit": "%"}, {"measurement": "growth inhibition", "setting": "[15]; at 11.0 µM", "value": 2, "unit": "%"}, {"measurement": "growth inhibition", "setting": "[15]; at 33.0 µM", "value": 32, "unit": "%"}, {"measurement": "growth inhibition", "setting": "[15]; at 100.0 µM", "value": 60, "unit": "%"}]}
